Source: PubChem BioAssay (National Center for Advancing Translational Sciences (NCATS))
PINK1 modulator: A Quantitative High throughput Screen to Identify Chemical Modulators of PINK1 Expression | PINK1 immunofluorescence, high-content cytometry, 24 h | Potency, µM (highest dose often 76.6 µM), without a hit: at the highest dose activation (PINK1 increase), usual class: activators | 410,000 compounds, 0.2% hits; active = well fitted activation curve with a large enough effect; inconclusive = small, poorly fitted or top-dose-only effect; cell line not stated here; also: potency is read from the fitted curve at half-maximal effect; % of control where 0% means no effect; nearly all actives have a fitted effect of over 65% in size
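Compound titrations (5 concentrations, 24 h) on a stable cell line; DMSO and CCCP controls. Endpoint: fixed-cell PINK1 immunofluorescence with mitochondrial, cell and nuclear markers, scanned by microplate cytometer.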
S2 tox: Viability Counterscreen for Primary qHTS for Inhibitors of ATXN expression; S2 cells (HEK-293 line with an ATXN2-luciferase reporter) viability, CellTiter-Fluor protease fluorescence, 24 h; AID 651635, 2014; 400,000 compounds, 0.49% hits; Potency, µM (series often up to 56.7 µM), usual class: cytotoxic; also: potency is read from the fitted curve at half-maximal effect; nearly all actives have a fitted effect of over 40% in size
ATXN2 expr inh: Primary qHTS for Inhibitors of ATXN expression | HEK-293 ATXN2-luciferase reporter, luminescence, 24 h | Potency, µM (series often up to 57 µM), for the others: top-dose activity change, negative = inhibition, most hits filed as inhibitors | 360,000 compounds, 0.72% hits | AID 1745845, 2022; also: potency is read from the fitted curve at half-maximal effect; % is scaled to controls: 0 for no effect and ±100 for the full control effect; nearly all actives have a fitted effect of over 55% in size
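ATXN2-luciferase reporter cells (luciferase flanked by upstream and downstream ATXN2 gene portions) were treated 24 h at 37 °C with compounds at up to 57 uM. SteadyGlo luminescence gave expression; GF-AFC fluorescence gave viability.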
SW480 rereplic: A quantitative high throughput screen for small molecules that induce DNA re-replication in SW480 colon adenocarcinoma cells. SW480 DNA re-replication, Hoechst DNA content imaging, 48 h. Potency, µM (series often up to 46.1 µM), without a hit: at the top dose re-replication activation, hits mostly activators. 340,000 compounds, 1.8% hits; also: potency is read from the fitted curve at half-maximal effect; % of control where 0% means no effect; nearly all actives have a fitted effect of over 55% in size
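250 cells/well; 23 nL cpd via pin tool; 48 hr, 37 C, 5% CO2; Hoechst 40 min; imager read of total nuclear intensity, ex 405/em 500-530 nm.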
MCF10A rereplic: A quantitative high throughput screen for small molecules that induce DNA re-replication in MCF 10a normal breast cells; Potency, µM (titrated, usually from 46.1 µM), for the others: at the top dose activity, positive = re-replication, most hits filed as activators; MCF 10A DNA re-replication, Hoechst nuclear intensity, 48 h; 350,000 compounds, 2.9% hits; AID 624296, 2012; also: potency is read from the fitted curve at half-maximal effect; % of control where 0% means no effect; nearly all actives have a fitted effect of over 50% in size
IL-1B inflam inh: qHTS for Inhibitors of Inflammasome Signaling: IL-1-beta AlphaLISA Primary Screen. THP-1 LPS/ATP IL-1B secretion, AlphaLISA, 16 h; stronger effect = lower value. activity change, % at 57.5 µM. 360,000 compounds, 4.7% hits. AID 743279, 2014; in the data active = activity change below about -50%; inconclusive = mostly about -30% to -49%; also: % is scaled to controls: 0 for no effect and ±100 for the full control effect
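Secreted IL-1B measured by AlphaLISA bead assay after 16 h compound exposure of THP-1 cells; compounds (final up to 57.5 uM) added 1 h before LPS (250 ng/mL) and ATP (1.25 mM) stimulation; lower signal means less secretion.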
* marks the source's active call; other numbers are inactive results; i = inactive; ? = inconclusive; nt = no result given; [ ] = dose if it differs, or a comment. Compounds with a hit are over-represented: about 7.1% of the library has one in this group of screens. Unless noted, calls follow the shape of the dose curve; as a rule, active = well fitted curve in the direction sought with a large enough effect; inconclusive = small, poorly fitted or top-dose-only effect, or another doubt; inactive = no such curve, though single readings can be large; an effect the other way counts as inactive or inconclusive.

SMILES	PINK1 modulator	S2 tox	ATXN2 expr inh	SW480 rereplic	MCF10A rereplic	IL-1B inflam inh
O=C(Cn1ccc2cc(S(=O)(=O)N3CCCCC3)ccc21)NCCc1ccccc1Cl	-1%	?	-13%	nt	nt	nt
Cc1cc(C)c2sc(NNC(=O)c3ccc(S(=O)(=O)N4CCc5ccccc5C4)cc3)nc2c1	4%	?	?	5.2µM*	?	121
O=C(O)c1cccc2c1C(=O)c1ccc(-c3ccc(Cl)c(C(F)(F)F)c3)cc1S2(=O)=O	0%	i	46%	0%	-4%	-78*
Cc1ccc(S(=O)(=O)N2CCN(C(=O)CCCOc3ccc(Cl)cc3C)CC2)cc1	-2%	i	?	22%	3%	-62*
CCOC(=O)c1cc(-c2ccc(OC)cc2)n(CCC(=O)Nc2cccc(C)c2C)c1C	1%	nt	nt	nt	nt	nt
CNCCC=C1c2ccccc2C=Cc2ccccc21	1%	?	-13%	?	15%	-51*
Cc1ccc(S(=O)(=O)N2CCN(C(=O)CSc3ccc(Cl)cc3)CC2)cc1	-2%	?	-35%	-71%	?	-61*
COC(=O)c1ccc(-c2ccc(/C=N/N3C(=O)C4C5C=CC(C6CC56)C4C3=O)o2)cc1 (configuration not stated)	?	i	11%	-2%	?	-57*
COC(=O)[C@@]1(Cc2ccc(OC)cc2)[C@H]2c3cc(C(=O)N4CCCC4)n(Cc4ccccc4)c3C[C@H]2CN1C(=O)c1ccccc1	1%	?	0%	nt	nt	-66*
Cc1nn(-c2ccccc2)c2sc(C(=O)Nc3cccc(Br)c3)cc12	3%	i	-17%	nt	nt	nt
CCCCN(C)S(=O)(=O)c1cc(-c2cc(C)no2)ccc1C	-1%	nt	nt	nt	nt	nt
COc1ccccc1C1NC(c2ccc3c(c2)OCO3)=CC(c2ccccc2O)N1 (configuration not stated)	2%	nt	nt	nt	nt	nt
O=C(Nc1cccc(S(=O)(=O)N2CCOCC2)c1)c1ccccn1	0%	i	nt	-7%	0%	34
Cc1ccc(C(=O)/C=C/c2ccccc2[N+](=O)[O-])cc1	-2%	?	?	?	16µM*	-57*
CSC1=NC(C(Cl)(Cl)Cl)N=C(c2ccc(C)cc2)N1 (configuration not stated)	9%	?	1%	?	1.8µM*	30
Cc1ccc2nc(-c3cc(-c4ccccc4)no3)cn2c1	-1%	i	3.5µM*	?	-2%	-16
CC(C)C(=O)N1CCN(c2ccccc2NC(=O)c2ccc3c(c2)OCCO3)CC1	-1%	i	2%	-9%	-3%	10
COCCn1c(SCC(=O)c2ccc(F)cc2)nc2cc(C(=O)NC3CCCC3)ccc2c1=O	2%	i	3%	nt	nt	nt
O=C(Nc1cc(Cl)ccc1N1CCOCC1)c1ccc2c(c1)OCCO2	-1%	i	-12%[11.3 µM]	-7%	6%	-71*
OCCNc1nc(NCc2ccccc2)c2ccccc2n1	2%	i	?	-1%	0%	-99*
COc1ccc(N2C(=O)c3ccccc3C2=O)cc1	0%	i	-18%	-1%	11%	-22
